# Rows were chosen to be rich in hits. Some 2% of all compounds tested hit in one or more screens of this group.
# CHRM4 agonist = human M4 muscarinic receptor agonists, primary screen, CHO-K1 cells, Fluo-8 calcium fluorescence. Muscarinic acetylcholine receptor M4 (Homo sapiens), P08173. CHO-K1 hM4/Gqi5; vehicle 0%, full acetylcholine response 100%. activation, % at 3 µM. 360,000 compounds, 0.14% hits. AID 624127, 2012;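 active means activation above the run mean over all test wells plus 3 SD, cut at about 32% in these data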;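 further: peak over basal fluorescence ratio per well then scaled between controls; 0% = DMSO wells and 100% = acetylcholine at EC100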
# Target sequence (P08173 whole entry, looked up): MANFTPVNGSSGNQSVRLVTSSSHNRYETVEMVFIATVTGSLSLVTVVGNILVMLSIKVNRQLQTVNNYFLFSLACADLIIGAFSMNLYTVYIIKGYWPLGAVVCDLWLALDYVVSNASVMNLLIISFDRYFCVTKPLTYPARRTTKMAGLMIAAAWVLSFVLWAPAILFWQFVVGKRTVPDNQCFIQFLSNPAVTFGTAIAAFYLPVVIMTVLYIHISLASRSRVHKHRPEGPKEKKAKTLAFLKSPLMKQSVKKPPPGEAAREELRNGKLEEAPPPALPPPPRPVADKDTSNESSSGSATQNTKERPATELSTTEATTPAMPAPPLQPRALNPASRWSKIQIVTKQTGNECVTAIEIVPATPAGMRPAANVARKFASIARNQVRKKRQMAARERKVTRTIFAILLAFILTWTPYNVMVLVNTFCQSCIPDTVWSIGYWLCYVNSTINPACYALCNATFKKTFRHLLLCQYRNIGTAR
# CHO-K1 Ca antag = counter-screen for M1 antagonists: effect in parental CHO-K1 cells. 360,000 compounds, 0.6% hits. inhibition, % at 3 µM. AID 602250. ATP-induced calcium, Fluo-8 fluorescence;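 active means inhibition above a per-plate cutoff, the plate's mean sample inhibition plus 3 SD, cut at about 24% in these data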;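 further: 0% = DMSO plus EC80 ATP and 100% = DMSO alone without ATP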
# M4 PAM = human M4 muscarinic receptor positive allosteric modulators, primary screen, CHO-K1 cells, Fluo-8 calcium fluorescence | Muscarinic acetylcholine receptor M4 (Homo sapiens), P08173 | CHO-K1 hM4/Gqi5, ACh EC20; 0% = ACh EC20, 100% = maximal ACh | activation, % at 3 µM | 360,000 compounds, 0.4% hits | AID 624126, 2012;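 active means activation above its plate's cutoff, the mean activation of sample wells plus 3 SD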
# CHRM4 antagonist = human M4 muscarinic receptor antagonists, primary screen, CHO cells, Fluo-8 calcium fluorescence; Muscarinic acetylcholine receptor M4 (Homo sapiens), P08173; 360,000 compounds, 0.73% hits; CHO-hM4 cells, ACh EC80; AID 624125, 2012; inhibition, % at 3 µM;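 active means inhibition above its plate's cutoff, the mean inhibition of sample wells plus 3 SD, cut at about 27% in these data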;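 further: 0% = acetylcholine EC80 with DMSO and 100% = DMSO without agonist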
# CHO-K1 Ca PAM = nonselective calcium activators in parental CHO-K1 cells, primary screen, counter-screen for M1 PAM project, cell-based, Fluo-8 calcium fluorescence, full deck, 1536-well | ATP EC20; 0% at ATP EC20, 100% at ATP max | activation, % at 3 µM | 360,000 compounds, 0.02% hits | AID 602247, 2012;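 active means activation above the run cutoff, the mean activation of all test compounds plus 3 SD, cut at about 40% in these data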;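 further: peak over basal fluorescence ratio in a 140 s read after ATP addition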
# CHO-K1 Ca ag = counter-screen for M1 agonists: effect in parental CHO-K1 cells; Fluo-8 calcium fluorescence; scaled to maximal ATP response, vehicle zero; activation, % at 3 µM; 360,000 compounds, 0.48% hits; in the data active means activation above about 15%;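 further: untransfected CHO-K1 host cells lacking M1 receptor as counterscreen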
# * = called active by the depositor.
SMILES,CHRM4 agonist,CHO-K1 Ca antag,M4 PAM,CHRM4 antagonist,CHO-K1 Ca PAM,CHO-K1 Ca ag
CCn1c(SCC(=O)N2CCN(c3ccccc3)CC2)nc2c(c1=O)SC(C)C2 (stereo not drawn),1.1,-16.5,3.3,-23.8,22.7,0.8
CC1(C(=O)Nc2ccccc2)CCN1C(=O)Cc1ccc(-c2ccccc2)cc1 (stereo not drawn),9.6,-9.3,-5.0,-2.9,16.4,6.6
O=c1c2[nH]c3ccccc3c2nc2n1CCS2,1.4,9.4,5.9,-0.7,-10.8,0.7
Cc1cc(NC(=O)CCC(=O)N(CC(=O)NC2CCCC2)Cc2ccccc2Cl)no1,-0.3,48.0*,-4.1,4.2,-2.0,-1.0
Cc1n[nH]c(=O)nc1NC(C)c1ccccc1 (stereo not drawn),1.3,0.9,15.1,27.5*,10.8,-0.1
CC(=O)c1ccc(NC(=S)NCc2ccc(Cl)cc2Cl)cc1,17.9,15.9,-18.4,17.7,-12.0,16.4*
O=S(=O)(Nc1cccc(-n2cnnn2)c1)c1ccc(Cl)cc1,3.8,-7.2,-1.0,3.9,7.9,5.0
COc1cc(Cl)c(S(=O)(=O)N2CCCC2)cc1Cl,0.7,-16.2,-1.8,5.8,7.8,0.2
CCN(CC)CCNC(=O)c1ccc(NC(=O)C2CCN(c3ncnc4sc(C)c(C)c34)CC2)cc1,80.5*,19.4,8.4,57.6*,-19.1,-0.1
CSc1nnc(-c2cccc(NC(=S)NN)c2)o1,3.7,13.5,2.0,-7.0,-7.5,0.7
CCOc1ccccc1NC(=O)Nc1cccc(NC(C)=O)c1,2.6,-2.1,-7.7,-7.7,12.8,1.7
COc1ccc(CC(=O)NC(=S)Nc2cccc(C)c2)cc1,29.1,-11.5,-19.9,5.4,16.5,13.0
CCn1c(CNc2ccccc2Cl)nnc1SCCN1CCCCC1,0.8,-9.2,-18.9,32.6*,13.4,0.3
CN(C)c1ccc(/C=C(/C(=O)c2ccc(Cl)cc2Cl)n2cncn2)cc1,13.6,8.1,-7.4,7.7,12.3,17.9*
COc1ccc(C(=O)Oc2cc3c4c(c2)C(C)=CC(C)(C)N4C(=O)C3=O)cc1OC,1.6,-9.9,3.6,4.9,23.5,0.1
CN(C)/C=N/C(=S)Nc1ccc(Cl)c(Cl)c1,8.9,1.8,-0.2,-8.5,2.0,9.2
COc1ccc(N2CCN(c3nc(NCCO)nc(N4CCOCC4)n3)CC2)cc1,3.4,27.1*,8.2,-13.6,-7.7,0.7
CC(C)CNc1nc(N)c([N+](=O)[O-])c(NCC2CCCO2)n1 (stereo not drawn),1.5,-7.8,35.4*,0.9,26.2,0.2
COc1ccc(C(C(=O)NCC2CCCO2)N(C(=O)CNC(=O)c2cccs2)c2ccccc2)cc1OC (stereo not drawn),-0.4,23.7*,-1.9,-0.6,-16.4,-0.1
COc1ccc(C2NC(=S)NC(O)(C(F)(F)F)C2C(=O)c2cccs2)cc1 (stereo not drawn),2.2,6.2,-37.0,43.4*,8.6,1.2
COCc1cc(C)c2c(N)c(C#N)sc2n1,0.7,-11.8,33.7*,8.7,12.9,0.3
CC(C)(C)NC(=O)CSc1nncn1NCc1ccccc1,0.9,-9.5,9.8,-2.1,22.3,0.8
CC1CCCC(C)N1C(=O)CN1C(=O)C(C)(C)Oc2ccc(C(=O)NC3CCCC3)cc21 (stereo not drawn),3.8,-1.1,2.1,26.5*,9.8,1.1
CCCn1c(NC(=O)CN2C(=O)NC3(CCCCC3)C2=O)nc2ccccc21,1.5,-7.2,-2.8,-3.0,4.4,0.3
CC(C)CCNC(=O)c1cc2c(=O)[nH]c3ccccc3c2s1,8.7,-9.8,26.2*,19.1,14.5,1.0
O=C(O)C1CCCN1S(=O)(=O)c1ccc(Cl)cc1 (stereo not drawn),1.2,-0.1,2.7,-3.0,7.4,-0.3
O=[N+]([O-])c1cccc(CSc2cccc[n+]2[O-])c1,0.9,-12.2,-3.1,0.8,15.9,0.6

# Source: PubChem (The Scripps Research Institute Molecular Screening Center)
